Source: PubChem BioAssay
Hits are enriched below; roughly 12% of the tested compounds scored in any of these assays.
Pf growth 48h = inhibits P. falciparum growth in the first generation, 48 h. P. falciparum luciferase growth in erythrocytes, 48 h. Potency, µM (series often up to 28.7 µM), for the others: at the top dose activity change, negative = inhibition, hits mostly inhibitors. 310,000 tested, 5.9% active. AID 504832; also: % is scaled to controls: 0 for no effect and ±100 for the full control effect
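Parasite viability was followed by luminescence of a genomically integrated firefly luciferase. Cultures held 0.1% parasitemia at 2% hematocrit (final), incubated under 5% CO2 at 37 C.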
SARS PLpro yeast = SARS-CoV PLP inhibition in yeast; S. cerevisiae expressing SARS-CoV PLpro, growth rescue; Potency, µM (series often up to 32.9 µM), without a hit: at the highest dose activity, positive = growth rescue, most hits filed as activators; 330,000 tested, 0.19% active; calls by dose curve; also: 0% is about no effect; nearly all actives have a fitted effect of over 55% in size
Pf growth 96h = P. falciparum growth inhibition at 96 hour, primary screen for plastid delayed-death inhibitors; P. falciparum luciferase reporter growth, 96 h; Potency, µM (doses to about 28.7 µM), for the others: at the top dose activity change, negative = inhibition, hits mostly inhibitors; 320,000 tested, 6.9% active; AID 504834; also: % is scaled to controls: 0 for no effect and ±100 for the full control effect
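Luminescence readout: decreased luciferase signal marks inhibited growth of reporter-expressing P. falciparum in infected red cells (2% hematocrit, 0.05% parasitemia final), exposed to compound two generations (96 h, 37 C, 5% CO2).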
AMA1 RON2 block = disrupts binding of P. falciparum AMA1 to RON2; AlphaScreen AMA1-biotinylated RON2 peptide binding; Potency, µM (highest dose often 58.2 µM), inactives show top-dose activity change, negative = inhibition, actives largely listed as inhibitors; 360,000 tested, 0.2% active; AID 720542;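 also: 0% = vehicle wells and -100% = peptide control; nearly all actives have a fitted effect of over 45% in size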
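AMA1 (3D7) with his tag at 25 nM final met compounds first, then biotinylated RON2 peptide at 25 nM; detection used donor plus acceptor beads, 10 µg/mL apiece, read by AlphaScreen after 30 min at room temperature.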
NS1 inh = blocks influenza NS1 protein function. Potency, µM (doses to about 46.1 µM), for the others: at the top dose activity, positive = more growth. 270,000 tested, 0.4% active; calls by dose curve; also: actives are rising curves; nearly all actives have a fitted effect of over 50% in size
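In this qHTS, NS1 from influenza A is expressed in budding yeast, where it slows growth. Cells are switched from glucose to 2% galactose medium (pH 6.0, -URA), treated with compound, and growth recovery is read at OD600.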
HCV inhibitor = HCV inhibition; Potency, µM (titrated, usually from 41.8 µM), for inactives: at the top dose activity change, negative = inhibition, usual class: inhibitors; 340,000 tested, 3.4% active; Huh7.5.1 HCVcc-Cre infection, luciferase reporter, 44 h; also: % is scaled to controls: 0 for no effect and ±100 for the full control effect
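1,000 cells/well; 4 h culture; + compound; + HCVcc-Cre (~0.5 moi); 44 h; luciferase substrate, RT 15 min; read 15 sec.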
* = called active by the depositor; i = inactive; ? = inconclusive; · = no result given; [ ] = remark or other dose. Unless noted, calls follow the shape of the dose curve; as a rule, active = well fitted curve in the direction sought with a large enough effect; inconclusive = small, poorly fitted or top-dose-only effect, or another doubt; inactive = no such curve, though single readings can be large; an effect the other way counts as inactive or inconclusive. Potency is read from the fitted curve at half-maximal effect.

SMILES | Pf growth 48h | SARS PLpro yeast | Pf growth 96h | AMA1 RON2 block | NS1 inh | HCV inhibitor
Cc1ccccc1NC(=O)Cc1nc(COC(=O)c2ccc([N+](=O)[O-])cc2)cs1 | 17.8% | 3.2% | 25.8% | 18.8% | · | -13.8%
COc1ccccc1N1CCN(C2CCCN(C(=O)c3snnc3C)C2)CC1 (configuration not stated) | -0.4% | 4.7% | 13.1µM* | -5.3% | 2.5% | 18.1%
CCOC(=O)N1CCN(c2ccnc3cc(Cl)ccc23)CC1 | 2.62µM* | 13.3% | 2.33µM* | -2.7% | -9.2% | -4.6%
Cc1ccccc1OCCSCc1nc2ccccc2[nH]1 | ? | -52.2% | 13.1µM* | -14.1% | -36.2% | ?
COCCOC(=O)c1c(NC(=O)COC(=O)Cc2cccc(OC)c2)sc(C(N)=O)c1C | 4.2% | 0.4% | -0.6% | 6.7% | -6.6% | 12.5%
Nc1nnnn1CC(=O)N/N=C/c1cc([N+](=O)[O-])ccc1O | ? | -0.1% | -10.1% | -10.6% | 12.2% | 4.3%
CCOC(=O)CC[C@H](NC(=O)Cn1cnc(C(=O)Nc2ccc(C)c(C)c2)n1)C(=O)OCC | · | 4.2% | · | 0.0% | · | 0.9%
CCc1n(CC(O)COC2CCCCC2)c2ccccc2[n+]1C (configuration not stated) | 2.62µM* | 0.4% | ? | 1.7% | -2.9% | 11.3%
O=C(O)C1OC2OC3(CCCCC3)OC2C2OC3(CCCCC3)OC12 (configuration not stated) | 13.0% | -16.0% | 1.47µM* | -0.9% | 3.4% | 34.9%
COc1ccc(C(=O)NC(=S)Nc2ccc(Cc3ccncc3)cc2)cc1 | ? | 12.1% | 198.3% | 15.0% | 10.9% | ?
CCCC(C(=O)Nc1ccc(C)c(S(=O)(=O)N2CCOCC2)c1)c1ccccc1 (configuration not stated) | 10.4µM* | -7.1% | ? | 13.5% | · | -20.5%
O=C(CCC1CCCN(Cc2ccc3c(c2)CCO3)C1)NCc1ccc(F)c(F)c1 (configuration not stated) | ? | 0.0% | -12.4% | -1.2% | 1.0% | -6.9%
CC(C)C(NC(=O)c1ccc(C(C)(C)C)cc1)C(=O)N1CCC(C(N)=O)CC1 (configuration not stated) | ? | -2.3% | ? | -2.1%[11.6 µM] | · | 8.7%
COc1ccc(-c2csc3ncnc(N4CCN(S(=O)(=O)c5ccc(Cl)s5)CC4)c23)cc1 | ? | -0.2% | ? | -5.0% | · | 10µM*
COC(=O)[C@@]12CCCCN1[C@H](c1ccc(-c3cccc(Cl)c3)c(OC)c1)[C@H]1C(=O)N(C)C(=O)[C@H]12 | ? | 1.1% | ? | 8.4% | · | 23.1%
CCc1ccc(CN(C)C(=O)c2ccc3c(c2)OCCO3)cc1 | 10.2% | -1.9% | -6.9% | 6.8% | -30.8% | -11.5%
COc1ccc(-c2ccc(C#N)c(SCC(=O)Nc3sc4c(c3C#N)CCC4)n2)cc1 | 15.3% | 4.9% | -7.5% | 0.0% | 18.6% | 1.7%
CC(C)C[C@H]1C(=O)N2CCC[C@H]2[C@]2(O)O[C@](NC(=O)[C@@H]3C=C4c5cccc6[nH]cc(c56)C[C@H]4N(C)C3)(C(C)C)C(=O)N12 | 2.94µM* | · | 3.7µM* | -1.4% | · | ?
O=C(NCCc1ccc(Cl)cc1)C1CCCO1 (configuration not stated) | 32.9% | -0.1% | ? | -3.8% | 3.0% | 13.4%
CCCN1CCC(Oc2cccc(C(=O)NCCc3ccccc3)c2)CC1 | ? | · | -0.4% | -19.2% | ? | 24.0%
COc1cc(-c2noc(C)c2C#Cc2ccc(N)cc2)cc(OC)c1OC | -0.2% | -3.3% | ? | -20.5% | 3.2% | 2.24µM*
CC(=O)c1c(C)[nH]c(C(=O)OCc2csc(CC(=O)Nc3ccccc3C)n2)c1C | · | 3.0% | · | -3.6% | · | 4.47µM*
CC(=O)c1cccc(OCC(O)CN2CC=C(c3ccccc3)CC2)c1 (configuration not stated) | ? | 4.8% | 1.85µM* | -22.7% | -5.0% | ?
CCCCN(CC)C(=O)CSc1nc2n[nH]c(C)c2c(=N)n1-c1cccc(C)c1 | ? | -2.7% | ? | 47.3% | · | 11.2µM*
COC(=O)Nc1ccc([N+](=O)[O-])cc1OC | 25.8% | 0.0% | i | -13.2% | 12.5% | 0.6%
SMILES | Pf growth 48h | SARS PLpro yeast | Pf growth 96h | AMA1 RON2 block | NS1 inh | HCV inhibitor
O=C(Nc1nccs1)NC1CCCCC1 | 2.94µM* | 1.5% | 12.4% | 0.0% | 6.2% | 15.1%
CCc1cccc2c(C(=O)CN3C(=O)NC(C)(c4cccc5ccccc45)C3=O)c[nH]c12 (configuration not stated) | ? | 0.6% | 10.4µM* | -6.2% | -6.7% | ?
CCC(C)NC(=O)CCC(=O)Nc1ccc2nc(N3CC(C)CC(C)C3)cc(C)c2c1 (configuration not stated) | 9.28µM* | 0.2% | 5.86µM* | -2.4% | · | ?
Cc1ccc(C)c(C(=O)CN2C(=O)NC3(CCc4ccccc43)C2=O)c1 (configuration not stated) | ? | 0.5% | 14.7µM* | 7.5% | · | -7.9%
Cc1cccc(OCCCSc2nc3ccccc3[nH]2)c1 | 22.5% | -39.6% | 0.0% | 28.3% | -260.2% | -6.9%
CC1=CC(C)(C)Nc2ccc(OC(=O)CN3C(=O)c4cccc5cccc(c45)C3=O)cc21 | 7.38µM* | -7.1% | ? | ? | ? | ?
N#CCCN(CCCN1CCOCC1)CN1C(=O)c2ccccc2C1=O | · | · | · | 21.0% | · | ·
COc1ccc(CCNC(=O)CC(Cc2ccc(C)cc2)C(=O)O)cc1OC (configuration not stated) | -1.3% | -0.4% | 14.3% | -4.7% | 3.6% | 7.9%
C=CCn1c(=O)c2ccccc2n2c(SC(C)C(=O)Nc3nc(-c4ccccc4)cs3)nnc12 (configuration not stated) | 10.4µM* | -18.5% | ? | -15.2% | -16.7% | ?
CCOCC(O)COc1ccc(NC(=O)CC[S+](C)C)cc1 (configuration not stated) | -14.0% | · | -3.4% | · | · | ·
COc1cc(NC(C)=O)c2ncccc2c1NC(C)=O | -3.1% | 7.0% | 43.7% | -7.3% | 14.3% | 22.3%
CN(CC1CCN(CCc2cccc(C(F)(F)F)c2)CC1)C(=O)c1ccc(F)cc1F | ? | -3.1% | 18.3% | -0.6% | 6.5% | -28.5%
CCC(=O)N1CCN(c2ccnc3cc(Cl)ccc23)CC1 | 13.1µM* | -0.9% | 11.7µM* | -7.0% | -3.9% | 17.3%
COC(=O)CNC(=O)C(Cc1ccccc1)NS(=O)(=O)c1ccc2c(c1)c(=O)n(C)c(=O)n2C (configuration not stated) | -29.7% | -0.4% | ? | 0.1% | · | 5.1%
CC(C)N(C(=O)N1CCN(c2ccnc3cc(Cl)ccc23)CC1)C(C)C | 8.28µM* | -0.2% | 8.28µM* | -4.0% | -12.9% | ?
CCOC(=O)N1CCN(C(=O)Cc2c(C(=O)O)n(C)c3ccccc23)CC1 | -4.0% | -2.7% | -4.2% | -12.2% | · | 3.55µM*
N#Cc1ccc(-c2cccnc2)nc1SCC(=O)Nc1sc2c(c1C#N)CCC2 | ? | 6.0% | 1.47µM* | -12.8% | 14.3% | ?
Cc1cc(C(=O)CN2C(=O)NC3(CCCc4sccc43)C2=O)c(C)n1-c1ccc(Cl)cc1 (configuration not stated) | 9.28µM* | 0.0% | ? | -12.6% | 7.4% | -25.8%
Cc1cccc(CCN=c2c([N+](=O)[O-])nn(-c3ccccc3)n2O)c1 | ? | -10.9% | ? | -22.6% | · | ?
CCCS(=O)(=O)N1CCN(Cc2ccc(OCc3ccccc3)c(OC)c2)CC1 | · | · | · | -15.7% | -15.9% | 10µM*
